# KDM5B inhibitor: inhibitors of human KDM5B histone demethylase | Q9UGL1 | KDM5B demethylase, FDH-coupled NADH fluorescence (FDH is formaldehyde dehydrogenase) | Potency, µM (titrated, usually from 57.7 µM), actives largely listed as inhibitors | 220,000 tested, 2.6% active | AID 1347165; note: potency is the fitted concentration of half-maximal effect; 0% is about no effect; nearly all actives have a fitted effect of over 70% in size
#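 Compound dilutions met 200 nM (final) KDM5BΔAP for 10 min at room temperature before substrate addition. The substrate mix held 12.5 µM H3K4me3 with cofactors 25 µM α-ketoglutarate and 50 µM Fe²⁺. NADH signal gain over 30 min defined activity.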
# IP6K1 inhibitor: inhibitors of human IP6K1. AID 1645851. 140,000 tested, 0.81% active. activity change, % (series mostly up to about 58 µM). IP6K1 kinase, ADP-Glo luminescence, 2 h; active compounds read low. Q92551; in the data active = activity change below about -25%; note: % is set by controls: 0 for no effect and ±100 for the full control effect
# Target sequence (Q92551 whole entry, looked up): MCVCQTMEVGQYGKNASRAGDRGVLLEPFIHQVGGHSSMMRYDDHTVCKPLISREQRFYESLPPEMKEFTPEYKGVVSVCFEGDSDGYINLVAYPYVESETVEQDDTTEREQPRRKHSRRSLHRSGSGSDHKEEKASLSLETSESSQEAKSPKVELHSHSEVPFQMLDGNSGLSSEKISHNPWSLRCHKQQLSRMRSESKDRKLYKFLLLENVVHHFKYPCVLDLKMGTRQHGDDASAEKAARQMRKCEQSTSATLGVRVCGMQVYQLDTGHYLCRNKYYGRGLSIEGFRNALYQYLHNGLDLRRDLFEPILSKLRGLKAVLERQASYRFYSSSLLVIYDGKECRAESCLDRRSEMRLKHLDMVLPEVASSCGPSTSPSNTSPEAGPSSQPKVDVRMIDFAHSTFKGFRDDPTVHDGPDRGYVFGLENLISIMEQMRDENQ
#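 ADP-Glo luminescence measures ADP made by human IP6K1 during a 2 h RT reaction with ATP/IP6 (mix at 1.3 mM/130 uM); top library doses 57.5 and 19.1 uM final.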
# IP6K1 conf: human IP6K1 inhibition, confirmatory. recombinant IP6K1 kinase, ADP-Glo luminescence, 2 h. 1,200 tested, 13% active. shares compounds with IP6K1 inhibitor. Potency, µM (titrated, usually from 49 µM), for the others: top-dose activity change, negative = inhibition, usual class: inhibitors; note: potency is the fitted concentration of half-maximal effect; % is set by controls: 0 for no effect and ±100 for the full control effect; nearly all actives have a fitted effect of over 65% in size
# * = called active by the depositor; i = inactive; u = inconclusive; x = not tested or not shown. An excerpt weighted towards active compounds, which were near 2.8% of everything screened. Unless noted, calls come from the whole dose curve; as a rule, active = well fitted inhibition curve with a large enough effect; inconclusive = small, poorly fitted or top-dose-only effect; inactive = no such curve, though single readings can be large or run the other way.
SMILES,KDM5B inhibitor,IP6K1 inhibitor,IP6K1 conf
Oc1cccc(-c2c3nc(c(-c4cccc(O)c4)c4ccc([nH]4)c(-c4cccc(O)c4)c4nc(c(-c5cccc(O)c5)c5ccc2[nH]5)CC4)C=C3)c1,x,-53*,u
O=C(Nc1ccccc1Cl)C1CCCN(Cc2cccc(-c3cccs3)c2)C1 (configuration not stated),x,11,x
CC1(C)CCCN(CC(=O)c2c[nH]c3ccccc23)C1,i,x,x
COc1cccc(CN(Cc2ccco2)c2cnc(S(C)(=O)=O)nc2C(=O)Nc2cccc(Cl)c2C)c1,i,-28*,1%
CNC(=O)[C@@H]1CN(C(=O)c2sccc2C)C[C@H]1c1nc(COC)no1,i,14,x
COc1cccc(NC(=O)c2nnn(Cc3ccc(OC)c(Br)c3)c2N)c1,i,-27*,u
O=C(NOCC1CC1)c1ccc(F)c(F)c1Nc1ccc(I)cc1Cl,x,11,-14%
O=C(Cc1ccccc1)Nc1cccc(-c2nc3cccnc3s2)c1,u,-19,x
Cc1cccc(N2CCN(c3ccc(NC(=O)c4ccccc4)cc3C(=O)O)CC2C)c1 (configuration not stated),u,-12,x
O=Nc1c(-c2c(O)[nH]c3cc(Br)ccc23)[nH]c2ccccc12,x,x,3.7µM*
N#Cc1ccc(Oc2cccc3cccnc23)cc1C#N,i,x,x
O=C(c1ccoc1)N1CC(Oc2cccc(-c3nc(-c4ccccc4)no3)c2)C1,u,-2,x
CCn1ncc(NC(=O)Cn2ncc3cc(-c4ccc(F)cc4F)ccc32)n1,u,3,x
COc1ccc(-c2c(C(=O)NCc3ccccn3)nc3sccn23)cc1,x,-30*,1%
O=C(C1CCN([S+](=O)([O-])c2cccc(C(F)(F)F)c2)CC1)N1CCC(N2Cc3ccccc3C2=O)CC1,x,1,x
O=C(Nc1cccc(C(F)(F)F)c1)Nc1cccs1,u,-33*,u
Cc1cn2nc(C(=O)NCc3cccc(Cl)c3)cc2c(=O)[nH]1,i,-4,x
COc1ccc(C(=O)N[C@@H]2CN(Cc3ccccc3)C[C@H]2CN(C)C)cc1,x,6,x
Cn1ncc2c(C(=O)NCc3cccc(F)c3)cc(-c3ccccc3C(F)(F)F)nc21,x,0,x
O=C(COC(=O)c1n[nH]c2ccccc12)Nc1ccc(OC(F)(F)F)cc1,i,x,x
COc1ccccc1CC(=O)NCc1nnc2cc(-c3nc(C)no3)ccn12,u,15,x
COc1ccc2c(c1)CCN=C2C[C@H]1CN(C(=O)Nc2ccccc2)CC[C@H]1CC(=O)O,u,0,x
CCC(=O)Nc1ccc(C2(C(=O)N3CCN(c4ccccn4)CC3)CCCCC2)cc1,u,11,x
Cc1nn(-c2ccccc2)c(OC(=O)c2ccccc2)c1S(=O)(=O)c1ccccc1,u,-33*,46%
O=C(NCc1ccc(F)cc1Cl)c1cc2n(n1)CC(c1ccc3c(c1)OCO3)OC2 (configuration not stated),u,-6,x
SMILES,KDM5B inhibitor,IP6K1 inhibitor,IP6K1 conf
Nc1c(S(=O)(=O)O)cc(Nc2ccc(Nc3nc(Cl)nc(Nc4ccc(S(=O)(=O)O)cc4)n3)c(S(=O)(=O)O)c2)c2c1C(=O)c1ccccc1C2=O,x,x,2.9µM*
CCCNC(=O)c1c(C)oc2ccn(Cc3ccc(F)cc3)c(=O)c12,i,6,x
C#CCNC(=O)c1ccc2oc(-c3ccccn3)nc2c1,x,-6,x
CN(C)Cc1nnc(C2CC(NC(=O)c3ccccc3-c3ncn[nH]3)C2)n1C (configuration not stated),i,-28*,-10%
COc1ccc(-c2ccc3c(c2)C(=O)N2CC[C@H](n4nnc(C(N)=O)c4C(N)=O)C[C@H]2C(=O)N3)c(OC)c1,i,-44*,u
CNC(=O)c1cc(C)nc2onc(C3CCCN(C(=O)c4ccc(Cl)nc4)C3)c12 (configuration not stated),x,-13,x
Cc1nc(CN2C[C@H](C(=O)NCc3cccc(F)c3)C[C@@H]2c2ccc(F)cc2)cs1,u,15,x
CN1CC2(CCCN(Cc3cc4ccccc4o3)C2)OC1=O (configuration not stated),i,33,x
CCc1nn2c(=O)cc(COc3cccc(C)c3)nc2s1,i,x,x
NC(=O)Cc1c[nH]c2ncc(-c3ccc(F)c(Cl)c3)cc12,40µM*,-36*,u
O=C(c1ccccc1Cl)N1CCN(c2ccc3nnc(-c4ccccc4)n3n2)CC1,x,26,x
c1ccc(Oc2cc3c(cn2)NCCN(Cc2ccsc2)C3)cc1,u,-29*,-4%
O=C(NCCCc1ccccc1)c1nc2cccnc2n(C2CC2)c1=O,x,12,x
Cc1cc(N2CCOCC2)ccc1Nc1nc(NC2CCCCC2)c2[nH]cnc2n1,x,-47*,2.1µM*
C[C@@H]1CCN(C(=O)N2CCCC2)C[C@@H]1N(C)c1ncnc2[nH]ccc12,x,-12,x
CCNC(=O)OC1CCN(C(=O)c2cc3ccccc3s2)CC(=O)N(C)c2ccccc21 (configuration not stated),x,-8,x
O=C(Oc1ccccc1F)c1nc(SCc2ccccc2F)ncc1Cl,u,-33*,-19%
Cc1cc(CNC(=O)Cc2nonc2C)c2[nH]c(-c3ccccc3)c(C)c2c1,u,-29*,-13%
Cc1ccc(-n2cc(-c3ccccc3)c3c(N4CCN(CCO)CC4)ncnc32)cc1Cl,i,x,x
Clc1cccc(-c2ccc(CN3CCN(C4CCNC4)CC3)o2)c1 (configuration not stated),u,-28*,-24%
O=C1CC2CCN(C(=O)c3ccc(F)cc3)CC2CCN1 (configuration not stated),i,-10,x
O=C(c1nc(-c2ccc(Cl)cc2Cl)c2cnccn12)N1CCN(c2ncccn2)CC1,u,-13,x
Cn1cc(C=O)c(-c2ccc3c(c2)OCCCO3)n1,i,x,x
Cc1cc2cc(-c3c(C)noc3C)nc(NCc3cccc(F)c3)c2o1,i,6,x
O=C(NCc1cccc(Cl)c1)C1CCCN1C(=O)c1cccc(-c2ccccn2)c1 (configuration not stated),x,-1,x
SMILES,KDM5B inhibitor,IP6K1 inhibitor,IP6K1 conf
CCn1cnc2c(=O)oc3ccc(S(=O)(=O)N4CCN(c5cc(C)ccc5C)CC4)cc3c21,i,-28*,-20%
O=C1CC(c2ccccc2)N(C(=O)C2CC2)CCCN(C(=O)c2cc3ccccc3[nH]2)CCN1 (configuration not stated),u,22,x
O=C(Nc1cccnc1)c1nc2c(o1)CCN(Cc1cccc(O)c1)CC2,i,1,x
CCOP(=O)(OCC)c1nc(-c2ccc([N+](=O)[O-])cc2)oc1NCc1ccc(F)cc1,i,x,x
COc1ccc(F)cc1-c1cccc(C(=O)NCCNC(=O)Nc2ccccc2F)c1,x,-1,x
O=C(Cn1cnnn1)NCc1ccc(-c2cnc3c(Oc4ccccc4)nccn23)cc1,u,9,x
O=C(Nc1ccccc1Cl)c1cc(S(=O)(=O)N2CCC3(CC2)OCCO3)ccc1F,i,-35*,u
O=C(Cc1ccccc1)NC1CN(c2ccnc3ccnn23)C1,x,12,x
CCc1nc2c(c(-c3ccc(O)cc3)n1)CN(Cc1ccsc1)CC2,x,0,x
CNC(=O)c1nc2sccn2c1-c1ccc(C(F)(F)F)cc1,x,7,x
O=C(NC1CCNCC1)C1CCCN(c2nc(-c3ccccc3)nc3c2CCC3)C1 (configuration not stated),u,-2,x
CN1CCN(c2ccc(-c3nccc4c(=O)cc(N(C)c5ccccc5)oc34)cn2)CC1,u,-7,x
CCOc1ccc(NC(=O)c2nc3ccccc3nc2N(CC)CC)cc1,i,x,x
Cn1ccc2c(C(=O)NCCc3cnc[nH]3)nc(-c3ccccc3)cc21,i,7,x

# Assay outcomes: PubChem BioAssay, National Center for Advancing Translational Sciences (NCATS)
